The source of these data is article PMC7862700, “An all-to-all approach to the identification of sequence-specific readers for epigenetic DNA modifications on cytosine”.

Common to all, as to test: DAPPL (digital affinity profiling via proximity ligation, sequencing); 10 mM Tris-HCl pH 7.5, 50 mM NaCl, 1 mM DTT, 4% glycerol, room temperature, 30 min; GST-TFs on glutathione beads, 16-mer random dsDNA library, 0.1% formaldehyde crosslink after washing; high values mean tight binding
One assay addresses T1, FEV (Homo sapiens, UniProt Q99581 1-238).
T1 sequence: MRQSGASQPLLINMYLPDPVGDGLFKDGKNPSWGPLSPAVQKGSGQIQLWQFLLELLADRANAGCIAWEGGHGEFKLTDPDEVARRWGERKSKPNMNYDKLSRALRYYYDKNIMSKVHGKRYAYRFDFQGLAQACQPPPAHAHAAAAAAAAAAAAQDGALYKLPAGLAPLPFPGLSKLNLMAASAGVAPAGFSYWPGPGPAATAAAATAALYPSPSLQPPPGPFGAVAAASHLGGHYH
Conditions: protein: recombinant; tags: N-terminal GST; dsDNA, one strand shown. In a few lines:
(§1)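 Binding signal is each hexamer's read frequency for a factor divided by its frequency in the tag-only sample. The factors were GST-fused human transcription factors from yeast, captured on glutathione beads, DNA-barcoded and pooled with that sample. Pools were incubated with 200 nmole of a random double-stranded 16-mer DNA library in Tris/NaCl/DTT/glycerol buffer at room temperature for 30 min, then washed, crosslinked with 0.1% formaldehyde, proximity-ligated with BsaI/T4 ligase (1 h, 37 °C), PCR-amplified and sequenced on an Illumina NextSeq500.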

For a further assay, the target named is ETV5 (Homo sapiens, UniProt P41161 1-510). As to conditions: protein: recombinant; tags: N-terminal GST; dsDNA, one strand shown. In short, it runs like this:
as §1

A further assay deals with HSF1 (Homo sapiens, UniProt Q00613 1-529). As to conditions: protein: recombinant; tags: N-terminal GST; chain copies: 3; dsDNA, one strand shown. In short, it runs like this: as §1
Another assay has as its target T2, SPIC (Homo sapiens, UniProt Q8N5J4 1-248).
T2 sequence: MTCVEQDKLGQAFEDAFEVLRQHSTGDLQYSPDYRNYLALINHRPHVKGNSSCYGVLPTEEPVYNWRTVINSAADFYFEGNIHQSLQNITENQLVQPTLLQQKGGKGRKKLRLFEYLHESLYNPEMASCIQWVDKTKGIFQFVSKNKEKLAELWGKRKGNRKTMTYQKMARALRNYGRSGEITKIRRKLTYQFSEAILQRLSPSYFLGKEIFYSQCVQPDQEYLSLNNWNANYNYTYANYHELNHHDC
As to conditions: protein: recombinant; tags: N-terminal GST; dsDNA, one strand shown. In a few lines:
as §1

The target of a further assay is ELF4 (Homo sapiens, UniProt Q99607 1-663). Conditions: protein: recombinant; tags: N-terminal GST; dsDNA, one strand shown. In short, it runs like this:
as §1

Another assay has as its target T3, ELK4 (Homo sapiens, UniProt P28324-2 1-405).
T3 sequence: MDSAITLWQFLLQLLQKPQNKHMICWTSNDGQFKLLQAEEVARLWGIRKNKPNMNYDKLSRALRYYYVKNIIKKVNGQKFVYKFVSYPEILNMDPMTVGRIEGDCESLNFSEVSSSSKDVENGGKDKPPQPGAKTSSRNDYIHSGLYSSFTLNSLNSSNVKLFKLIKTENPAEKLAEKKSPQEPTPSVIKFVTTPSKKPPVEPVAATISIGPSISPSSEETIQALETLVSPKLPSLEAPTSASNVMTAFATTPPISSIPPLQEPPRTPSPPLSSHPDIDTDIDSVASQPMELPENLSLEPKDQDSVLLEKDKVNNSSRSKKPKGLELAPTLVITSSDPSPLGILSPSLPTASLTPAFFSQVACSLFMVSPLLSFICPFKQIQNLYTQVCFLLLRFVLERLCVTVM
As to conditions: protein: recombinant; tags: N-terminal GST; dsDNA, one strand shown. In short, it runs like this:
as §1

In another assay the target is T4, ETV2 (Homo sapiens, UniProt O00321 1-342).
T4 sequence: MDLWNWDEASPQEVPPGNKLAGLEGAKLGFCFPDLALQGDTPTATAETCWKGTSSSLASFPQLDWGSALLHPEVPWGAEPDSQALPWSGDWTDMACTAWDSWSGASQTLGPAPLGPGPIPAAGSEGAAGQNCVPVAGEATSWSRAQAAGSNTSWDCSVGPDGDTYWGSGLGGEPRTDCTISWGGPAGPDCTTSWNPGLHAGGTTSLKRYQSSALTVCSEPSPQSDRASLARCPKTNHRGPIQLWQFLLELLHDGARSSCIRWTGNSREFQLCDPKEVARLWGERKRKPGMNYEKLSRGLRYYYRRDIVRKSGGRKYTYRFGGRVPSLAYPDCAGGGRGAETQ
Conditions: protein: recombinant; tags: N-terminal GST; dsDNA, one strand shown. In a few lines:
as §1

The next assay concerns the target T5, ELF3 (Homo sapiens, UniProt P78545 1-371).
T5 sequence: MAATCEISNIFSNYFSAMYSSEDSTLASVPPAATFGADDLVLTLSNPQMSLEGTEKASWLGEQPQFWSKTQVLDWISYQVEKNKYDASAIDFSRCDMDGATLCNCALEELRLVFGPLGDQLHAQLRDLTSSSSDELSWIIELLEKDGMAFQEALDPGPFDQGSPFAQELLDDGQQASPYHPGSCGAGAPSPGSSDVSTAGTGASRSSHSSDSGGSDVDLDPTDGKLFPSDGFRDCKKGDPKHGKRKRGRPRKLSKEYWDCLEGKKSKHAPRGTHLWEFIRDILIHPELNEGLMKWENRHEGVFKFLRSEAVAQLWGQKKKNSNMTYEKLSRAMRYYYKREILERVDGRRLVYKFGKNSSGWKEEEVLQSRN
Conditions: protein: recombinant; tags: N-terminal GST; dsDNA, one strand shown. In short, it runs like this: as §1

A further assay deals with CRX (Homo sapiens, UniProt O43186 1-299). Conditions: protein: recombinant; tags: N-terminal GST; dsDNA, one strand shown. In a few lines: as §1
For the next assay, the target named is ETV1 (Homo sapiens, UniProt P50549 1-477). Conditions: protein: recombinant; tags: N-terminal GST; dsDNA, one strand shown. In short, it runs like this:
as §1

The next assay has as its target T6, ERF (Homo sapiens, UniProt P50548 1-548).
T6 sequence: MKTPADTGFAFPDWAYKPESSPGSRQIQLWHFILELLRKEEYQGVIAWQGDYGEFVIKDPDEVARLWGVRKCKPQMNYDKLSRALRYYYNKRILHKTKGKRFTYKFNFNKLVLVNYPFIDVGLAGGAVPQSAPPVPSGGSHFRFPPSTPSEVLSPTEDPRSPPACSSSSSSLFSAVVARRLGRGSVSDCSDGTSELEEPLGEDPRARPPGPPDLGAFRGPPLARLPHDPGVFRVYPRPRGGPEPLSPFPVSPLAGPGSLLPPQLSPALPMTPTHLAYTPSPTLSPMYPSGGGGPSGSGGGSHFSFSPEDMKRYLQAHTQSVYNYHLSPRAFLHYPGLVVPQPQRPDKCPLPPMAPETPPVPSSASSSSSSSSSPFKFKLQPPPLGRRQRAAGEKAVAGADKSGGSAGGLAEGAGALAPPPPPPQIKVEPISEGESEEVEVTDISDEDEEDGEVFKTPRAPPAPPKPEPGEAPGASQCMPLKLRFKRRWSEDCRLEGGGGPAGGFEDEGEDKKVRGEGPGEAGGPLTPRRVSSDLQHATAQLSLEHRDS
As to conditions: protein: recombinant; tags: N-terminal GST; dsDNA, one strand shown. In a few lines:
as §1

The next assay has as its target T7, ETV3L (Homo sapiens, UniProt Q6ZN32 1-361).
T7 sequence: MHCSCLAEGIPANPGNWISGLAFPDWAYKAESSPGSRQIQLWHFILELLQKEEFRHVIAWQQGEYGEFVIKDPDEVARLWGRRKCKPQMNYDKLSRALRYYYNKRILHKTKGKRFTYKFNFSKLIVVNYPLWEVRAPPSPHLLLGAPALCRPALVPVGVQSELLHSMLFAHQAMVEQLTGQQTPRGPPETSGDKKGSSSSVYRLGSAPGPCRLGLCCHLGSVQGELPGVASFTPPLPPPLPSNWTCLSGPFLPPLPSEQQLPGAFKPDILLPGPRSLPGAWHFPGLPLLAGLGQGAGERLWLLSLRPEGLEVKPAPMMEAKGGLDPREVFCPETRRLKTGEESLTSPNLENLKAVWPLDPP
As to conditions: protein: recombinant; tags: N-terminal GST; dsDNA, one strand shown. In a few lines:
as §1

In another assay the target is T8, ETS2 (Homo sapiens, UniProt P15036 1-469).
T8 sequence: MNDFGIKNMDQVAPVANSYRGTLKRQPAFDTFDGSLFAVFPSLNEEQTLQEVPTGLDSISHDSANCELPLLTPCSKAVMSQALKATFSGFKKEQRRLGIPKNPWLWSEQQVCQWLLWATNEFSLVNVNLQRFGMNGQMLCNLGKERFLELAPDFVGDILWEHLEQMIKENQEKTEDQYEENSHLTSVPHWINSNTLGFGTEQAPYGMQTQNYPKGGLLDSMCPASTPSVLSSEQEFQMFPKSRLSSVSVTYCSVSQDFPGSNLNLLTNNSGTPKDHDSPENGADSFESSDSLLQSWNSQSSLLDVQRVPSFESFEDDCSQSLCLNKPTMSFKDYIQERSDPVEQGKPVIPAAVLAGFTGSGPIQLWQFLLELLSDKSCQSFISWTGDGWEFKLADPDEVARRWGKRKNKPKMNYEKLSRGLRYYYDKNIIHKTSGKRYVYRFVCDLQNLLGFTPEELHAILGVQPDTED
Conditions: protein: recombinant; tags: N-terminal GST; dsDNA, one strand shown. In a few lines: as §1

For a further assay, the target named is T9, SPDEF (Homo sapiens, UniProt O95238 1-335).
T9 sequence: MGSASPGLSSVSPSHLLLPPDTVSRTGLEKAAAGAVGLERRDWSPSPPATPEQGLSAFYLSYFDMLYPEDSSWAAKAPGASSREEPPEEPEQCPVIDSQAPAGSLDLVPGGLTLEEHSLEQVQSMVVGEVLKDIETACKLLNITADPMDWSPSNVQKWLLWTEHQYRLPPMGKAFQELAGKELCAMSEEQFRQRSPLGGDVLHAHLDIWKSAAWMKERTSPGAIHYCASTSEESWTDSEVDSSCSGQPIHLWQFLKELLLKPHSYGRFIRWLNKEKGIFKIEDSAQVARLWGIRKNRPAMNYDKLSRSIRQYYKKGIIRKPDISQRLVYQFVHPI
Conditions: protein: recombinant; tags: N-terminal GST; dsDNA, one strand shown. In a few lines: as §1

The next assay concerns the target T10, ETV7 (Homo sapiens, UniProt Q9Y603 1-341).
T10 sequence: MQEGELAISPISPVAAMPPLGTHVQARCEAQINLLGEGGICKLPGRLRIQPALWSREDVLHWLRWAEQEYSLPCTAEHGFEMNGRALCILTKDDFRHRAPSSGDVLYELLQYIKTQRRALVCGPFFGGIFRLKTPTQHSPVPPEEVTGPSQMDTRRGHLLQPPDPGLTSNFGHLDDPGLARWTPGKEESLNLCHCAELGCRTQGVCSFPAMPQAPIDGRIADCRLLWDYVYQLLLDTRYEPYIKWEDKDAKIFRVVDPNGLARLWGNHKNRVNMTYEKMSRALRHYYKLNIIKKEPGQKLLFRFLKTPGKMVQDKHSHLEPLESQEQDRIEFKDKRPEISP
As to conditions: protein: recombinant; tags: N-terminal GST; dsDNA, one strand shown. In a few lines:
as §1

Another assay deals with T11, ELF5 (Homo sapiens, UniProt Q9UKW6-2 1-255).
T11 sequence: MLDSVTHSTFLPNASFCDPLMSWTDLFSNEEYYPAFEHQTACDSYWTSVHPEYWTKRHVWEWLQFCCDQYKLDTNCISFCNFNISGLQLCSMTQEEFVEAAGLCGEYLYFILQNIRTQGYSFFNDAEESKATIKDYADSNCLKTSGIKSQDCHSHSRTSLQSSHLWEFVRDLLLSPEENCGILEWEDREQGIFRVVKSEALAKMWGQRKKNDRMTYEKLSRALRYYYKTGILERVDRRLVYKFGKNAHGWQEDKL
As to conditions: protein: recombinant; tags: N-terminal GST; dsDNA, one strand shown. In a few lines:
as §1

The target in another assay is T12, ETV3 (Homo sapiens, UniProt P41162-2 1-143).
T12 sequence: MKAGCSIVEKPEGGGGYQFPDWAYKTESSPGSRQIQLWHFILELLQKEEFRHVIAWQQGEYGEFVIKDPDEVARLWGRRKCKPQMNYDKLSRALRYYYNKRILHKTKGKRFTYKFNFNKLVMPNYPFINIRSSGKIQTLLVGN
As to conditions: protein: recombinant; tags: N-terminal GST; dsDNA, one strand shown. In a few lines: as §1

Another assay concerns the target ETV6 (Homo sapiens, UniProt P41212 1-452). As to conditions: protein: recombinant; tags: N-terminal GST; dsDNA, one strand shown. In a few lines: as §1

ETV6, sequence (P41212 whole entry): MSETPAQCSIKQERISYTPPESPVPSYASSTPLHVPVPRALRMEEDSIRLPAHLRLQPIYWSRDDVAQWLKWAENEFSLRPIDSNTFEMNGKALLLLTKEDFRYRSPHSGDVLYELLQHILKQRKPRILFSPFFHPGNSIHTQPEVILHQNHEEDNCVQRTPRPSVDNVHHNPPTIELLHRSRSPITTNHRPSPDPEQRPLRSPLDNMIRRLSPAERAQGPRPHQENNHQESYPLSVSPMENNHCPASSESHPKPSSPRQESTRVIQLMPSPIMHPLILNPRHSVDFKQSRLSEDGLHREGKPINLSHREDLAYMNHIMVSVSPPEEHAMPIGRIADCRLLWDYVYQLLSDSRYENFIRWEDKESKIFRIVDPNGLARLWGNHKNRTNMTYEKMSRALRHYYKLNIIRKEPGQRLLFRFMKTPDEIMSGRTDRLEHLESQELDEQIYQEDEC
ELF4, sequence (Q99607 whole entry): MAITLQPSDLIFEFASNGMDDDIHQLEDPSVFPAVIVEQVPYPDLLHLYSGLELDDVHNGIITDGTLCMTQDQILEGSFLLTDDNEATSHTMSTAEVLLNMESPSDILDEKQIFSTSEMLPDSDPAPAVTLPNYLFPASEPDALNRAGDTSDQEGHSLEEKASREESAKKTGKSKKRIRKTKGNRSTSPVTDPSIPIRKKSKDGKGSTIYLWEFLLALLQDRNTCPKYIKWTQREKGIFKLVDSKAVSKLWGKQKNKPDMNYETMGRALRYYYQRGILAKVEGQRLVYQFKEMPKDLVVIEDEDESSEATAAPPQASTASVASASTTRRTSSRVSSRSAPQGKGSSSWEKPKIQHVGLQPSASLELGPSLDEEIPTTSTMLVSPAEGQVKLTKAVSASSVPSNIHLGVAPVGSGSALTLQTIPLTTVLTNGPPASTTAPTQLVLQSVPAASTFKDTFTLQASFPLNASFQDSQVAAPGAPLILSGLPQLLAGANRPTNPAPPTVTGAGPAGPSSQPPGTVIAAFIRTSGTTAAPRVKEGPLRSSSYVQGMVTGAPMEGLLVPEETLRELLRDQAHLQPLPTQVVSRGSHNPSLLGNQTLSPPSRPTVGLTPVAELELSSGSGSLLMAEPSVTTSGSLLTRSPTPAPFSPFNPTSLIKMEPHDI
ETV5, sequence (P41161 whole entry): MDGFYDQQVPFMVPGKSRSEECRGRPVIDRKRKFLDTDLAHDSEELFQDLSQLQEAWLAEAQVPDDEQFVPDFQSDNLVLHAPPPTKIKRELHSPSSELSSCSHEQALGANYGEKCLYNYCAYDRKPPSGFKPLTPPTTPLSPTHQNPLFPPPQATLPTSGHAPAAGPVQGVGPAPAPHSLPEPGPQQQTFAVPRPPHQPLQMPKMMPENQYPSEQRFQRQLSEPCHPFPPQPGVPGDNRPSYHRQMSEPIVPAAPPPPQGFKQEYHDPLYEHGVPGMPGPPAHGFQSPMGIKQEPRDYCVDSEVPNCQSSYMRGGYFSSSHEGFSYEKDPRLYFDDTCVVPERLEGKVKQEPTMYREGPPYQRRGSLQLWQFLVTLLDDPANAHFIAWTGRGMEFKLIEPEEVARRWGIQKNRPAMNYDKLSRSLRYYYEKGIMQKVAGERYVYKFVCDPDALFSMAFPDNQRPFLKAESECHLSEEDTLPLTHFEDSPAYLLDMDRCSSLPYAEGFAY
CRX, sequence (O43186 whole entry): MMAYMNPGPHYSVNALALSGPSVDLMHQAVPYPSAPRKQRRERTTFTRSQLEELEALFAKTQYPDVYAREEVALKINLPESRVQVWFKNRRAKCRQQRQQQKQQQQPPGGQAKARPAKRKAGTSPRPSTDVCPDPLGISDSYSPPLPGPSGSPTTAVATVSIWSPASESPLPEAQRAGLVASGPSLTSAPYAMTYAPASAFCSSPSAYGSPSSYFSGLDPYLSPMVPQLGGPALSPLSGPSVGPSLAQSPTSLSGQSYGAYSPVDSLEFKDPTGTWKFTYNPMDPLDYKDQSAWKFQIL
HSF1, sequence (Q00613 whole entry): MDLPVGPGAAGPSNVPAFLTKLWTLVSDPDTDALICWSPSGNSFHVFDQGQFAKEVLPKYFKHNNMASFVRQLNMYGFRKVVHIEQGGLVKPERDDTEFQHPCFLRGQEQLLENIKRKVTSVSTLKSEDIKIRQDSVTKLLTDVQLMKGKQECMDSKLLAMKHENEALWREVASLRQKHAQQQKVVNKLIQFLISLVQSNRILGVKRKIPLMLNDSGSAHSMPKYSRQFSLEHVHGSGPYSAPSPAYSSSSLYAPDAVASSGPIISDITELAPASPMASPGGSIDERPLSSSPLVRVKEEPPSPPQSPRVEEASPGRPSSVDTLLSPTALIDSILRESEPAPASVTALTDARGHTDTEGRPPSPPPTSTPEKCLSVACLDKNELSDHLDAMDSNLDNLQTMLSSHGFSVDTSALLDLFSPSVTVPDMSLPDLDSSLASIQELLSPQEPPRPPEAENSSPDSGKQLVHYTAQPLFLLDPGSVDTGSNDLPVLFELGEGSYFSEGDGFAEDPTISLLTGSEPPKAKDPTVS
ETV1, sequence (P50549 whole entry): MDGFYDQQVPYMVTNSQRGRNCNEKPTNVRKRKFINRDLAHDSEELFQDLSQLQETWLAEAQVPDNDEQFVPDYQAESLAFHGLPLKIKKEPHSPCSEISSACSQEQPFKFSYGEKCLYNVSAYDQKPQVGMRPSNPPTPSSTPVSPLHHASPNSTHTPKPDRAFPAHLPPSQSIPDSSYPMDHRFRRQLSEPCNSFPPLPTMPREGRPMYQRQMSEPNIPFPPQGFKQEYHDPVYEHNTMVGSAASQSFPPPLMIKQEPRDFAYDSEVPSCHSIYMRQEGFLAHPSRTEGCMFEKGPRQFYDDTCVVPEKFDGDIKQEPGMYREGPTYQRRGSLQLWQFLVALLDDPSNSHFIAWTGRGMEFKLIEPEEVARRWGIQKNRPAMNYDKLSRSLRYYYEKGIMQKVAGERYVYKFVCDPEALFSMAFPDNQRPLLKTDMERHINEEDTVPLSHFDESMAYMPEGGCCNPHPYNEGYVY

TAAGTT: the binding signal with FEV was 1.24 fold enrichment (6-mer frequency, TF over GST control); in the assay with ETV5, 1.37 fold enrichment (6-mer frequency, TF over GST control); in the assay with HSF1 it was 1.45 fold enrichment (6-mer frequency, TF over GST control); with SPIC it was 1.36 fold enrichment (6-mer frequency, TF over GST control); with ELF4 it was 1.34 fold enrichment (6-mer frequency, TF over GST control); in the assay with ELK4 it was 1.22 fold enrichment (6-mer frequency, TF over GST control). For the same sequence, the binding signal with ETV2 was 1.25 fold enrichment (6-mer frequency, TF over GST control); with ELF3, 1.09 fold enrichment (6-mer frequency, TF over GST control); with CRX, 1.94 fold enrichment (6-mer frequency, TF over GST control); with ETV1, 1.34 fold enrichment (6-mer frequency, TF over GST control); with ERF, 1.18 fold enrichment (6-mer frequency, TF over GST control); with ETV3L, 1.4 fold enrichment (6-mer frequency, TF over GST control). Besides, the binding signal with ETS2 was 1.38 fold enrichment (6-mer frequency, TF over GST control); with SPDEF, 1.42 fold enrichment (6-mer frequency, TF over GST control); with ETV7 it was 1.36 fold enrichment (6-mer frequency, TF over GST control); in the assay with ELF5, 1.29 fold enrichment (6-mer frequency, TF over GST control); with ETV3, 1.27 fold enrichment (6-mer frequency, TF over GST control); in the assay with ETV6, 1.49 fold enrichment (6-mer frequency, TF over GST control).
